Compound activity: PubChem BioAssay, Broad Institute
The entries come from a sample that favours hits as a whole.
Tg IFNy HTS: T. gondii growth inhibition with IFN-gamma, primary screen, cell-based; Toxoplasma gondii growth in IFN-gamma-treated host cells; hits give low values; activity change, negative = inhibition, % (no concentration beside the values); 69,000 tested, 3.8% active; in the data active = activity change below about -70%, passing the limit was not always enough;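 also: host cells are HeLa cells infected with Toxoplasma gondii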
Numbers without * were called inactive; i = inactive; ! = repeats disagree.

SMILES	Tg IFNy HTS
S=C(N/N=C1\CCCc2c1[nH]c1ccc(Br)cc21)Nc1ccccc1	-81.5*
CC1(C)C(=O)N=C2c3ccccc3C(=O)C(=O)C21 (centres undefined)	-87.9*
Cn1ccnc1C1(O)CC2CCC(C1)N2C(=O)c1ccc(F)cc1 (centres undefined)	-27.3
CCc1ccccc1OC[C@@H](O)CN[C@H]1CCCc2ccccc21	-80.5*!
O=C(Nc1cccc(-n2cccn2)c1)C1CC(=O)N(Cc2ccccc2)C1 (centres undefined)	3.8
Cc1ncc(-c2nccn2C(C)c2cnn(-c3ccccc3)c2)n1C (centres undefined)	-2.4
O=C(c1ccccc1Oc1ccccc1)N1CCC(O)(C(=O)O)CC1	2.1
O=C1N(CC2CCC2)CCCC1(O)CNCc1ccc2c(c1)OCCCO2 (centres undefined)	4.7
O=C(NCCc1ccccn1)C1(Oc2ccc(Cl)cc2)CCNCC1	4.9
CN1CCC(C)(Cn2ccnc2-c2cnc[nH]2)C1 (centres undefined)	27.0
O=C(Nc1cccc(Cl)c1)c1c(O)c2ccccc2[nH]c1=O	391.7
COc1ccccc1C1CCN(Cc2sc3ccccc3c2C)CC1	-48.7
Cc1ccc(SC(=O)c2csnn2)cc1	-102.0*
COc1ccc(S(=O)(=O)NCCc2csc(-c3ccc(Cl)cc3)n2)cc1C	-53.2
O=C(c1ccc2c(c1)CCC(=O)N2Cc1ccccc1)N1CCN(c2ccccc2F)CC1	-102.0*
C=CCn1c(SCC(=O)N2CCc3ccccc3C2)nnc1-c1ccccc1F	29.5
N=C(N=C(N)N)N1CCOCC1	11.1
Cc1oc(-c2cccc(Cl)c2)nc1Cn1ccn2nc(-c3ccc4c(c3)OCO4)cc2c1=O	-35.7
Cc1cc(N2CC(c3ccccn3)C2)nc(-c2ccccc2O)n1	-13.6
CC(Cc1cnccn1)n1cc(-c2ccnc3ccccc23)nn1 (centres undefined)	-10.6
O=C(CCC1Nc2c3ccccc3nc(=S)n2C1=O)NCc1ccc2c(c1)OCO2 (centres undefined)	-4.0
O=C(Nc1ccncc1)c1cc([N+](=O)[O-])ccc1Cl	-81.7*
O=C(c1cccnc1)N1CC2(CCN(C(=O)c3cscn3)C2)C1	-38.7
COc1cccc(-c2cnc(N(C)C)nc2C2CCCN(C(=O)Cc3c(C)noc3C)C2)c1 (centres undefined)	-12.7
Cc1oc(-c2cccc(C(F)(F)F)c2)nc1CN(C)Cc1cnc(N)nc1	-2.4
SMILES	Tg IFNy HTS
CCO[C@H]1CO[C@@]2(CCCN(C(=O)C3CC=CC3)C2)C1	-2.6
C[C@@H]1CN([C@@H](C)CO)C(=O)c2cc(NS(=O)(=O)c3ccc(Cl)cc3)ccc2O[C@@H](C)CCCCO[C@H]1CN(C)Cc1ccncc1	-11.6
COc1ccc(NC(=O)c2ccc3nc(-c4ccoc4)c(-c4ccoc4)nc3c2)cc1OC	57.4
O=C(Nc1ccc(F)c(F)c1)c1c(O)c2ccccc2[nH]c1=O	371.9
CCC(NC(=O)CN1C(=O)C2CCC(C)(C1=O)C2(C)C)c1ccc(OC)cc1 (centres undefined)	-6.2
O=C(c1n[nH]c2c1CCCCCC2)N1CCCN(c2ccccn2)CC1	9.9
COCCN(Cc1nccs1)C(=O)c1cn(-c2ccccc2)nn1	5.0
O=C(CNC(=O)OCc1ccccc1)NC1CCCCCC1	12.1
Cc1ccnc(NCCNCc2nnc(-c3ccc(C)n3C)o2)c1	7.0
Cc1noc(C)c1NC(=O)Nc1ccc2c(c1)C(=O)N([C@H](C)CO)C[C@@H](C)[C@H](CN(C)S(=O)(=O)c1cccs1)OCCCC[C@@H](C)O2	90.3
Cc1cc(C)n(Cc2nc(-c3ccc(NC(=O)c4ccc(F)cc4)cc3)oc2C)n1	-68.0
Fc1ccc(C2(c3noc(CCN4CCCCO4)n3)CCOC2)cc1 (centres undefined)	4.6
CCOC(=O)c1c(NC2=NC3(CCCCC3)Cc3ccccc32)sc2c1CCCC2	31.0
C[C@H]1CCCCO[C@@H](CN(C)Cc2ccncc2)[C@@H](C)CN([C@@H](C)CO)C(=O)c2cc(NS(=O)(=O)c3ccc(Cl)cc3)ccc2O1	-65.3
CN1CCNC(=O)C12CCN(S(=O)(=O)c1cccc(Cl)c1)CC2	-31.7
Cc1ccc(N2C(=O)CC(Sc3ccccn3)C2=O)cc1 (centres undefined)	-11.5
CCc1ccccc1S(=O)(=O)N1CCc2nc(-c3ccccc3)sc2C1	-68.1
Cc1cc(=O)n2[nH]c(C3CCCN3C(=O)c3[nH]ncc3Cl)cc2n1 (centres undefined)	-8.5
COc1cccc(N(Cc2nc(-c3ccccc3)oc2C)S(=O)(=O)c2ccc(C)cc2)c1	-1.3
COc1cccc(CNC(=O)c2nc3c(o2)CN(C(=O)c2cccc(F)c2)C3)c1	56.6
Cc1nc(NCC(O)COc2ccc(Cl)c(C)c2)c2cnn(C)c2n1 (centres undefined)	-7.2
C[C@@H]1CN([C@@H](C)CO)S(=O)(=O)c2ccc(C#Cc3ccccc3F)cc2O[C@@H]1CN(C)C(=O)Cc1cccnc1	-8.4
O=C(Cn1c(SCC(=O)N2CCc3ccccc3C2)nc2ccccc21)NC1CCCC1	2.6
COc1ccc(S(=O)(=O)N(C)C[C@H]2OCCCC[C@H](C)Oc3ccc(NC(=O)Cc4ccccc4)cc3C(=O)N([C@@H](C)CO)C[C@@H]2C)cc1	-107.9*
Cc1[nH]cnc1CN(C)CC1CCN(CC(C)C)C1 (centres undefined)	-3.2
SMILES	Tg IFNy HTS
COc1ccc(S(=O)(=O)N(C)C[C@H]2OCCCC[C@@H](C)Oc3ccc(NC(=O)Cc4ccccc4)cc3C(=O)N([C@@H](C)CO)C[C@H]2C)cc1	-101.9*
COc1ccccc1CNC(=O)CN1CCC(O)(c2ccccc2C)C1 (centres undefined)	4.1
CS(=O)(=O)CC(=O)NC1CCCCC1	40.3
CCOc1ccc(-c2nc(CN3CCN(C(=O)Nc4cccc(C)c4)CC3)c(C)o2)cc1	-14.5
Cc1cnc2n1CCN(C)C21CCN(Cc2ccco2)CC1	2.2
Cc1cc(C)c2c(c1)[C@@H](N(Cc1cc(C(F)(F)F)cc(C(F)(F)F)c1)c1nnn(C)n1)CCCN2CC1CCC(C(=O)O)CC1 (some centres undefined)	-80.9*
CCn1cc(C(=O)OCC(=O)Nc2cccc(C(F)(F)F)c2)c(=O)c2ccc(C)nc21	-9.5
CCOc1ccc(-c2nc(Cn3nnc(C(=O)Nc4ccc(C)cc4Cl)c3C)c(C)o2)cc1	7.9
CNC(=O)c1cc(=O)n(CC(=O)Nc2cccc(C(F)(F)F)c2)c2ccccc12	-4.9
Cc1noc(C)c1C(=O)Nc1ccc(Cl)cc1	9.8
CC(C)N(C)[C@@H]1CCN(C(=O)C2CCOC2)[C@@H]1Cc1ccccc1 (some centres undefined)	28.2
CSc1ssc(=Nc2ccc(F)c(F)c2)c1-c1ccccc1	-70.9*
COc1ccc(CNCCCSc2ncccn2)cc1	19.8
Cc1cccc(S(=O)(=O)N2CCc3c(CNc4ncccn4)nn(C)c3C2)c1	2.4
CCCCCCOc1nsnc1C1=CCCN(C)C1	-75.4*
Cc1ccc(C2(O)CCN(C(=O)C(C)n3cnc4ccccc43)CC2)nc1 (centres undefined)	10.5
CN(C)C(=O)CN1CCOCC2(CCN(C(=O)Nc3ccc(Cl)cc3)CC2)C1	-0.1
COc1ccc(C(=O)N2CCc3c([nH]c4ccccc34)C2c2cccnc2)cc1OC (centres undefined)	70.0
O=C(Nc1ccc(Cl)cc1)ONC(=O)c1ncc(C(F)(F)F)cc1Cl	15.2
CSc1ccc(C2c3[nH]c4ccccc4c3CCN2C(=O)c2ccc(F)cc2)cc1 (centres undefined)	-41.9
COc1cccc(-c2ccc(C3[C@@H]4CN(C(=O)Nc5ccccc5F)C[C@H]3N4)cc2)c1 (some centres undefined)	-74.3*!
Cc1ccccc1C(=O)N1CC(C(=O)NCc2cccs2)C2(CCOCC2)C1 (centres undefined)	-4.5
CCCCNC(=O)CC1N=C2c3ccccc3N=C(SCc3ccc(F)cc3)N2C1=O (centres undefined)	-12.1
O=C(C(c1ccc(Cl)cc1)N1CCOCC1)N1CCCCC1CCN1CCCC1 (centres undefined)	2.6
COc1ccc(-c2nc(Nc3ccc(F)cc3F)c3ccccc3n2)cc1	-16.2
CC(=O)Nc1cccc(-c2ccccc2-c2nnc(C)s2)c1	-23.2
CN1CCOCC2(CCCN(C(=O)c3cn(C)cn3)C2)C1 (centres undefined)	19.6
N#Cc1c(N2C[C@@H]3NCCO[C@H]3C2)c(F)cc2c(=O)c(C(=O)O)cn(C3CC3)c12	-86.2*
